Rows were chosen to be rich in hits. Some 3% of all compounds tested hit in one or more screens of this group.
USP1-UAF1 inh: USP1/UAF1 (human) deubiquitinase inhibition; O94782; recombinant USP1/UAF1, Ub-Rhodamine cleavage fluorescence; Potency, µM (top dose mostly 57.1 µM), for inactives: at the highest dose activity change, negative = inhibition, actives largely listed as inhibitors; 390,000 compounds, 0.23% hits; AID 743255; note: % is set by controls: 0 for no effect and ±100 for the full control effect; nearly all actives have a fitted effect of over 60% in size
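High-throughput fluorogenic screen: 1nM USP1/UAF1 complex, Ub-Rho substrate 150nM final, 50mM HEPES pH 7.8 with 0.5mM EDTA, 0.1 mg/ml BSA, 1mM TCEP and 0.01% Tween-20.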
KAT2A inh: blocks human GCN5L2 histone acetyltransferase; Q92830; GCN5L2 HAT assay, ThioGlo1 CoA-SH fluorescence; Potency, µM (top dose mostly 58.9 µM), for inactives: at the top dose activity change, negative = inhibition, usual class: inhibitors; 390,000 compounds, 0.21% hits; AID 504327; note: % is set by controls: 0 for no effect and ±100 for the full control effect
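Fluorescence readout, Ex340nm/Em540nm: ThioGlo1 (50uM final) reacts with free CoA thiol released as 20nM GCN5L2 acetylates H3(1-25) peptide (75uM) using acetyl-CoA (70uM). Compound and enzyme sat 15 min beforehand; 20 min room-temperature reaction.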
PTAP TSG101 blk: blocks PTAP/TSG101 interaction to inhibit HIV-1 budding; Q99816; Fluorescence polarization, FITC-PTAP peptide / Tsg101 binding; Potency, µM (doses to about 115 µM), for inactives: top-dose activity change, negative = inhibition, actives largely listed as inhibitors; 340,000 tested, under 10 active; AID 493005; active = well fitted inhibition curve with a large enough effect in the main read-out, with a control signal flat, not every such curve was filed as active; inconclusive = small, poorly fitted or top-dose-only effect, or effect the other way, or a change in a side signal; inactive = no such curve, though single readings can be large or run the other way; note: % of control where 0% means no effect
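Fluorescence anisotropy tracks displacement of a FITC-tagged PTAP peptide (50 nM) from the Tsg101 binding domain (10 uM), following a 20 min room-temperature incubation at pH 7.5.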
VDR inh: vitamin D3 receptor (human) inhibition. AID 504847. VDR-SRC2-3 peptide fluorescence polarization, 2 h. P11473. Potency, µM, for inactives: max response, negative = inhibition, most hits filed as inhibitors. 400,000 compounds, 0.93% hits; note: % is set by controls: 0 for no effect and ±100 for the full control effect
Target sequence (P11473 whole entry, looked up): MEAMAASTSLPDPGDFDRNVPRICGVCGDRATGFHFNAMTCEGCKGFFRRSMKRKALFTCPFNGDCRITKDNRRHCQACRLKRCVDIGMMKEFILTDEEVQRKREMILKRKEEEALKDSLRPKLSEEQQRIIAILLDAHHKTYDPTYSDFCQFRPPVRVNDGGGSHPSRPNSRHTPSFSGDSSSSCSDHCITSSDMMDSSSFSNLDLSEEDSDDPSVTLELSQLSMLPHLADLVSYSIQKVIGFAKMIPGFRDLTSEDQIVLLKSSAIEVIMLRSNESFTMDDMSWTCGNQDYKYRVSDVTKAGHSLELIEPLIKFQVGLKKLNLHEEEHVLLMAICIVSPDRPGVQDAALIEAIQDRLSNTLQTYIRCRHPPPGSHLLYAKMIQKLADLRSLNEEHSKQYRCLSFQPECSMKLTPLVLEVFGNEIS
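Reagent solutions, kept cold and dark, are dispensed first; compounds are then pinned in at 23 nl, plates briefly spun, and incubated 2 h at ambient temperature. Inhibition of VDR–SRC2-3 peptide binding is read by fluorescence polarization.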
PLK1 PBD inh: inhibitors of human PLK1 polo-box domain binding | P53350 | Plk1 PBD binding of FITC phosphopeptide, fluorescence polarization | Potency, µM, for the others: max response, negative = inhibition, usual class: inhibitors | 360,000 compounds, 2.8% hits | AID 720504; note: series mostly up to about 57 µM; % is set by controls: 0 for no effect and ±100 for the full control effect; nearly all actives have a fitted effect of over 65% in size
An asterisk follows results filed as active; ? = inconclusive; · = no result shown; ! = not confirmed by another sample. Unless noted, calls come from the whole dose curve; as a rule, active = well fitted curve in the direction sought with a large enough effect; inconclusive = small, poorly fitted or top-dose-only effect, or another doubt; inactive = no such curve, though single readings can be large; an effect the other way counts as inactive or inconclusive. Potency is the fitted concentration of half-maximal effect.

SMILES | USP1-UAF1 inh | KAT2A inh | PTAP TSG101 blk | VDR inh | PLK1 PBD inh
Cc1oc(-c2cccc(Cl)c2)nc1CN1CCC(C(=O)NC2CC2)CC1 | -13% | -2% | -4% | -27% | 21µM*
Cc1ccc(C2c3[nH]c4ccccc4c3C[C@H]3C(=O)N(c4ccccc4C(=O)N4CCC[C@H]4C(=O)O)C(=O)N23)cc1 (stereo partly specified) | -1% | -10% | -5% | -15% | ?
CCOc1ccc2[nH]c(=O)c(CN(Cc3cccs3)C(CC)c3nnnn3C(C)(C)CC)cc2c1 (stereo unspecified) | -16% | -10% | 0% | -15% | 8.4µM*
COc1ccccc1OC(=O)CCc1nc2ccccc2s1 | -20% | -22% | -10% | -14% | ?
CCOC(=O)c1ccc(S(=O)(=O)Nc2nc3cc(S(=O)(=O)NC4=NCCCCC4)ccc3s2)cc1 | -9% | -12% | -8% | ? | 24µM*
N#C/C(=C\c1ccco1)c1nc2ccccc2s1 | -16% | -10% | ? | -2% | -12%
O=C(N/N=C/c1ccc2c(c1)OCO2)c1ccccn1 | -6% | -8% | -10% | -7% | -8%
COc1ccc(NC(=O)Cn2c(=O)oc3cc(S(=O)(=O)N4CCCCC4C)ccc32)cc1 (stereo unspecified) | -4% | -13% | · | 3% | ·
Cn1nc([N+](=O)[O-])nc1Oc1ccccc1F | -20% | -7% | -1% | -25% | 24µM*
O=c1c(C(c2ccc(Cl)cc2)c2c(O)nc3n(c2=O)CCCS3)c(O)nc2n1CCCS2 | ? | -5% | -1% | 15% | ?
CC1CCN(S(=O)(=O)c2ccc3c(ccn3CC(=O)NCc3ccc(N(C)C)cc3)c2)CC1 | -12% | -2% | · | 16% | ·
Cc1ccc(C(=O)CSc2ccccn2)cc1 | -4% | 9% | -9% | 79µM* | 19µM*
O=C(/C=C/c1ccc2c(c1)OCO2)c1ccccn1 | ? | -9% | 2% | 79µM* | -3%
Cn1c(-c2nc(-c3ccccc3)cs2)nc2ccccc21 | · | -6% | · | 5% | ·
CCOC(=O)c1ccc(N2C(=O)CC(C(=O)OC)=C2C)cc1 | -26% | 0% | -10% | ? | ?
CCOc1ccccc1NC(=O)NCCC1=CCCCC1 | -9% | -2% | 1% | -9% | -15%
CC1(C(=O)NS(=O)(=O)c2cccc(Cl)c2)CCN1C(=O)C1(c2ccc(Cl)cc2)CC1 (stereo unspecified) | · | · | · | · | -5%
O=C(NNS(=O)(=O)c1ccccc1[N+](=O)[O-])c1cccc([N+](=O)[O-])c1 | -8% | -1% | -3% | -1% | 17µM*
Cc1ccc(C(=O)CSc2ncn[nH]2)cc1 | 5% | ? | -5% | ? | 27µM*
S=c1nc(-c2ccco2)[nH][nH]1 | -10% | ? | -3% | 2% | -15%
COc1cc(CCNC2=CC(=O)c3ncccc3C2=O)ccc1O | 18µM* | · | -7% | -16% | -9%
O=c1[nH][nH]c2c1[C@H](c1ccc(F)cc1)O[C@H](CCC(F)(F)F)C2 | · | · | · | · | 7.5µM*
CN(CC(=O)NCCc1ccc(S(N)(=O)=O)cc1)Cc1c(F)cccc1Cl | -14% | -3% | 1% | ? | 3%
Cc1ccc(Nc2cccccc2=O)cc1 | 2% | -6% | -4% | -9% | 9.5µM*
COCCn1c(=O)c(-c2ccccc2)nc2cnc(N(C)C)nc21 | · | -22% | · | -7% | ·
SMILES | USP1-UAF1 inh | KAT2A inh | PTAP TSG101 blk | VDR inh | PLK1 PBD inh
COC(=O)c1c(NC(=O)Cc2cccs2)sc2c1CCC(C)C2 (stereo unspecified) | -7% | -3% | -6% | -4% | 21µM*
COc1ccc(NC(=O)C2CCCN(C(=O)c3cnn(-c4ccccc4)c3-n3cccc3)C2)cc1 (stereo unspecified) | -12% | -1% | · | -12% | ·
CCn1c(N)c(C(=O)N2CCOCC2)sc1=S | -3% | -8% | -1% | -12% | 15µM*
O=c1c(C(c2ccc(Cl)cc2)c2c(O)nc3n(c2=O)CCS3)c(O)nc2n1CCS2 | -2% | -16% | -12% | ? | 27µM*
COc1cccc(N2C(=O)c3ccncc3C2=O)c1 | 2% | 1% | -4% | 2% | 4%
N#C/C(=C\c1ccc(O)c([N+](=O)[O-])c1)c1nc2ccccc2s1 | ? | -15% | -1% | ? | 24µM*
CC(/C=N/NC(=O)c1ccco1)=C\c1ccccc1 | -17% | -8% | -4% | 11% | 1%
CCOC(=O)CSc1[nH]c(=O)cc(C)c1C#N | -9% | -3% | -5% | -17% | -9%
O=C(C#Cc1ccccc1)c1ccc([N+](=O)[O-])cc1 | -21% | 0% | 0% | 14µM* | 0.47µM*
CCc1nnc2sc(-c3cc(-c4ccccc4)nc4ccccc34)nn12 | 2% | 3% | -2% | -4% | -7%
CCC(CC)c1nnc(NC(=O)CS(=O)(=O)Cc2ccccc2)s1 | -5% | · | -2% | 3% | ?
C=CCOc1ccc(C2C(C(=O)c3ccco3)=C(O)C(=O)N2c2nnc(C)s2)cc1 (stereo unspecified) | 9% | -6% | -7% | ? | 21µM*
Cc1ccnc(NS(=O)(=O)c2ccc(NC(=O)C3CCCCC3)cc2)n1 | -15% | -3% | -6% | 0% | -8%
Cn1c(=O)cc(NCc2ccccc2)[nH]c1=O | -14% | 0% | -12% | -10% | -13%
COc1cc(OC)cc(-c2nnc(SCc3ccc(C(=O)O)cc3)o2)c1 | -15% | ? | -4% | ? | 19µM*
O=C(O)Cc1sc(Nc2ccccc2)nc1-c1cccs1 | -6% | -1% | 5% | 79µM* | 21µM*
N#Cc1nccnc1S(=O)(=O)c1cccs1 | 6% | -11% | 1% | 35µM* | 27µM*
CC(C)(C)C1CCc2c(sc(N)c2C(N)=O)C1 (stereo unspecified) | -24% | -10% | 1% | 79µM* | ?
COC(=O)c1ccc(-n2c(C)cc(C(=O)CSc3cccc[n+]3[O-])c2C)cc1 | -25% | -1% | 5% | -12% | -1%

Screening data deposited in PubChem by National Center for Advancing Translational Sciences (NCATS).
